Reference: PubChem BioAssay (EPA / NIEHS)
Values joined by “and” are separate entries in the source; they are usually repeats but may differ in a detail not shown here. Identical values can stand only once. Records with an inconclusive call do not appear. The source holds several records for some structures; these can differ, active in one and inactive in another. Active and inactive are the calls of the source. Rule for the calls: active = hit-call score of the fitted dose curve at least 0.9, where 1 is the maximum; inconclusive = response in the unintended direction; inactive = score below 0.9.

What was measured:
[1] = ATG_M_06_XSP1: Attagene TRANS-FACTORIAL Multi-Species (XSP1) HepG2 Assay for M06 Transcription Factor (Internal Marker) (AID 2283790)
Outline: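 This background-control readout tracks M06 reporter mRNA, measured by RT-PCR and capillary electrophoresis. HepG2 cells transiently carrying the GAL4-UAS reporter panel were dosed for 24 h with 3 nM 6-alpha-fluorotestosterone added for partial AR stimulation; increases were scored relative to DMSO.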

[2] = ATG_M_61_XSP1: Attagene TRANS-FACTORIAL Multi-Species (XSP1) HepG2 Assay for M61 Transcription Factor (Internal Marker) (AID 2283797)
Outline: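 Background-control readout: reporter transcripts measured by RT-PCR and capillary electrophoresis 24 h after dosing transiently transfected HepG2 multi-reporter cells, with 3 nM 6-alpha-fluorotestosterone present. Fitted in the positive direction relative to DMSO.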

[3] = ATG_M_19_XSP1: Attagene TRANS-FACTORIAL Multi-Species (XSP1) HepG2 Assay for M19 Transcription Factor (Internal Marker) (AID 2283798)
Outline: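 Readout is reporter mRNA induction quantified via RT-PCR, 6-FAM labeling, HpaI digestion and capillary electrophoresis, fitted in the positive direction versus DMSO baseline. Transfected HepG2 cells exposed 24 h, medium including 3 nM 6-alpha-fluorotestosterone.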

[4] = ATG_M_32_XSP1: Attagene TRANS-FACTORIAL Multi-Species (XSP1) HepG2 Assay for M32 Transcription Factor (Internal Marker) (AID 2283799)
Outline: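 Reporter transcripts from the M32 internal-control unit measured by RT-PCR, FAM labelling, HpaI digestion and capillary electrophoresis after 24 h compound exposure of transfected HepG2, 3 nM 6-alpha-fluorotestosterone included; DMSO baseline, positive-direction fit.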

[5] = test system: zebrafish Peroxisome Proliferator-activated Receptor gamma (PPARg), gene 557037; assay: ATG_zfPPARg_XSP1: Attagene TRANS-FACTORIAL Multi-Species (XSP1) HepG2 Assay for zebrafish Peroxisome Proliferator-activated Receptor gamma (PPARg) (AID 2283801)
Outline: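 Trans-activation readout of chimeric zebrafish PPARg–GAL4 in transiently transfected human HepG2 cells, 24 h chemical exposure (medium includes 3 nM 6-alpha-fluorotestosterone). Reporter transcripts measured by RT-PCR and capillary electrophoresis, fitted as gain over DMSO.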

[6] = biological target: mouse Peroxisome Proliferator-activated Receptor gamma (PPARg), Pparg (gene 19016) (UniProt P37238); assay: ATG_mPPARg_XSP1: Attagene TRANS-FACTORIAL Multi-Species (XSP1) HepG2 Assay for mouse Peroxisome Proliferator-activated Receptor gamma (PPARg) (AID 2283802)
Sequence of mouse Peroxisome Proliferator-activated Receptor gamma (PPARg), Pparg (gene 19016) (P37238 whole entry, looked up, the tested form may be a part): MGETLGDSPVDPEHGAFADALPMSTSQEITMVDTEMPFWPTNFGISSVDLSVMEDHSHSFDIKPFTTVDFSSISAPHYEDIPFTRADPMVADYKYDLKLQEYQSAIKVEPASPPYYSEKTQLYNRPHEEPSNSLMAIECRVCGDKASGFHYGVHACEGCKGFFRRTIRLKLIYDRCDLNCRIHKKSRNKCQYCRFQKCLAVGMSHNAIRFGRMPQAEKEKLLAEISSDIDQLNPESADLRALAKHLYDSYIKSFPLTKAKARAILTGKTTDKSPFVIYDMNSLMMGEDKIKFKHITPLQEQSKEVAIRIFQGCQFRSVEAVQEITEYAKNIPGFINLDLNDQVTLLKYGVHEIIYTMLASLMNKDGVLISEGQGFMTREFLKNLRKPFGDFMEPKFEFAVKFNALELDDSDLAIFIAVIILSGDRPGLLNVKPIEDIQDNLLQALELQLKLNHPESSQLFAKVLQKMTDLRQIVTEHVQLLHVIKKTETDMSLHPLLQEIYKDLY
Outline: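 Readout is reporter mRNA induction, measured by RT-PCR with 6-FAM labelling, HpaI digestion and capillary electrophoresis, 24 h post-dose relative to DMSO. Transient multi-reporter transfection of human HepG2 with mouse PPARg–GAL4 fusion; 3 nM 6-alpha-fluorotestosterone included.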

[7] = biological target: Nuclear receptor subfamily 1 group I member 2 (Mus musculus) (UniProt O54915); assay: ATG_mPXR_XSP1: Attagene TRANS-FACTORIAL Multi-Species (XSP1) HepG2 Assay for mouse Pregnane X Receptor (PXR) (AID 2283803)
Sequence of Nuclear receptor subfamily 1 group I member 2 (Mus musculus) (O54915 whole entry, looked up, the tested form may be a part): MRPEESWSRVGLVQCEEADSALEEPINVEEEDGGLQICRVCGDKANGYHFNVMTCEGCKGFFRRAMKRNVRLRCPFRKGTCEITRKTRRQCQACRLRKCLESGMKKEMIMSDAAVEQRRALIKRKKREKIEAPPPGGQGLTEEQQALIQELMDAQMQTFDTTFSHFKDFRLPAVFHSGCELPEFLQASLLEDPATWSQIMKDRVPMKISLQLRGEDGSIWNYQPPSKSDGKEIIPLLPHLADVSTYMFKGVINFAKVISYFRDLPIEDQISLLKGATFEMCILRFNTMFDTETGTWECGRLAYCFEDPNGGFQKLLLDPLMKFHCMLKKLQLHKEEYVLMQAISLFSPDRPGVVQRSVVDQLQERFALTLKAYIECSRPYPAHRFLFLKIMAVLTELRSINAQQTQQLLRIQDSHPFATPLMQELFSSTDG
Outline: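 Transiently transfected HepG2 cells expressing a receptor-Gal4 chimera drive a GAL4-UAS reporter; 3 nM 6-alpha-fluorotestosterone included. Reporter mRNA read 24 h post-dose by RT-PCR and capillary electrophoresis; gain of signal relative to DMSO.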

[8] = test system: turtle Thyroid Hormone Receptor, alpha (TRa), gene 101949057; assay: ATG_trTRa_XSP1: Attagene TRANS-FACTORIAL Multi-Species (XSP1) HepG2 Assay for turtle Thyroid Hormone Receptor, alpha (TRa) (AID 2283806)
Outline: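 After 24 h chemical exposure, reporter transcripts were measured by RT-PCR with fluorescent primer extension, HpaI digestion and capillary electrophoresis. Cells were transiently transfected HepG2 expressing exogenous NR-Gal4 chimeras; medium contained 3 nM 6-alpha-fluorotestosterone; fitted upward relative to DMSO.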

[9] = biological target: zebrafish Thyroid Hormone Receptor alpha (TRa), thraa (gene 30670) (UniProt Q98867); assay: ATG_zfTRa_XSP1: Attagene TRANS-FACTORIAL Multi-Species (XSP1) HepG2 Assay for zebrafish Thyroid Hormone Receptor alpha (TRa) (AID 2283807)
Sequence of zebrafish Thyroid Hormone Receptor alpha (TRa), thraa (gene 30670) (Q98867 whole entry, looked up, the tested form may be a part): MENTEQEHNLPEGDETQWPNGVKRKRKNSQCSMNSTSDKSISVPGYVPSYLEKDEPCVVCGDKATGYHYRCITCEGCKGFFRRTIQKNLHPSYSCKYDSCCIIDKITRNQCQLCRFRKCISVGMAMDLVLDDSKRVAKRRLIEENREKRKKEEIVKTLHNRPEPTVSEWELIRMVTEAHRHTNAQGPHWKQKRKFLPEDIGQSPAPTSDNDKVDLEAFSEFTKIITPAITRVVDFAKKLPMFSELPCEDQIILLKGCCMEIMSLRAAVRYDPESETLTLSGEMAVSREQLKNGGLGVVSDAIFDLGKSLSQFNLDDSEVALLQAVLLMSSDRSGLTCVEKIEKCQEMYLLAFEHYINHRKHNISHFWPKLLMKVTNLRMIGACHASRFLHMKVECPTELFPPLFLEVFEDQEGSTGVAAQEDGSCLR
Outline: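 Reporter transcripts driven by a chimeric zebrafish TRa–Gal4 protein were measured by RT-PCR with fluorescent labelling and capillary electrophoresis. These came from transiently transfected HepG2 cells after 24 h chemical exposure, with 3 nM 6-alpha-fluorotestosterone added; baseline was DMSO.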

[10] = biological target: zebrafish Thyroid Hormone Receptor beta (TRb), thrb (gene 30607) (UniProt Q9PVE4); assay: ATG_zfTRb_XSP1: Attagene TRANS-FACTORIAL Multi-Species (XSP1) HepG2 Assay for zebrafish Thyroid Hormone Receptor beta (TRb) (AID 2283809)
Sequence of zebrafish Thyroid Hormone Receptor beta (TRb), thrb (gene 30607) (Q9PVE4 whole entry, looked up, the tested form may be a part): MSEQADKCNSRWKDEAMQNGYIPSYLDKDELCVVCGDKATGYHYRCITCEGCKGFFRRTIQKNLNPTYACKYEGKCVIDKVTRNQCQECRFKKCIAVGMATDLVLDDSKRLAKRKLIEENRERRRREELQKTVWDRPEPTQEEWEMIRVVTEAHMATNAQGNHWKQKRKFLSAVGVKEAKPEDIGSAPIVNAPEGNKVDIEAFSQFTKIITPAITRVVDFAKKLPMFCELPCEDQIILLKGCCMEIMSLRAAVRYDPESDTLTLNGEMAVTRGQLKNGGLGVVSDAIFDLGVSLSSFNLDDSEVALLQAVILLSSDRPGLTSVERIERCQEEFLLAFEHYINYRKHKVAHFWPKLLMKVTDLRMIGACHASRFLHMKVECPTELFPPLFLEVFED
Outline: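 HepG2 cells transiently transfected with multiplexed GAL4-UAS reporter units expressing chimeric zebrafish TRb–Gal4. Dosed 24 h with 3 nM 6-alpha-fluorotestosterone present; reporter mRNA measured by RT-PCR, HpaI digestion and capillary electrophoresis; gain of signal versus DMSO.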

[11] = ATG_M_06_XSP2: Attagene TRANS-FACTORIAL Multi-Species (XSP2) HepG2 Assay for M06 Transcription Factor (Internal Marker) (AID 2283811);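 note: hits are increases in signal above the DMSO baseline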
Outline: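 Cells of the human liver line HepG2 carried transfected reporter transcription units and were treated for 24 h. Induced reporter transcripts were detected by fluorescence after RT-PCR and capillary electrophoresis, with activity fitted in the gain direction against DMSO.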

[12] = test system: turtle Estrogen Receptor (ERa), gene 101933533; assay: ATG_trERa_XSP2: Attagene TRANS-FACTORIAL Multi-Species (XSP2) HepG2 Assay for turtle Estrogen Receptor (ERa) (AID 2283812);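 note: actives raise reporter signal above DMSO so AC50 reflects agonist activity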
Outline: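 Readout is reporter mRNA quantified by RT-PCR with capillary electrophoresis after 24 h compound exposure, increase relative to DMSO. Uses transiently transfected human HepG2 liver cells carrying a chimeric turtle ERa-Gal4 receptor driving GAL4-UAS reporters.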

[13] = biological target: Estrogen receptor beta (Homo sapiens) (UniProt Q92731); assay: ATG_hERb_XSP2: Attagene TRANS-FACTORIAL Multi-Species (XSP2) HepG2 Assay for human Estrogen Receptor (ERb) (AID 2283813);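 note: actives raise reporter mRNA above DMSO so AC50 reflects agonist induction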
Sequence of Estrogen receptor beta (Homo sapiens) (Q92731 whole entry, looked up, the tested form may be a part): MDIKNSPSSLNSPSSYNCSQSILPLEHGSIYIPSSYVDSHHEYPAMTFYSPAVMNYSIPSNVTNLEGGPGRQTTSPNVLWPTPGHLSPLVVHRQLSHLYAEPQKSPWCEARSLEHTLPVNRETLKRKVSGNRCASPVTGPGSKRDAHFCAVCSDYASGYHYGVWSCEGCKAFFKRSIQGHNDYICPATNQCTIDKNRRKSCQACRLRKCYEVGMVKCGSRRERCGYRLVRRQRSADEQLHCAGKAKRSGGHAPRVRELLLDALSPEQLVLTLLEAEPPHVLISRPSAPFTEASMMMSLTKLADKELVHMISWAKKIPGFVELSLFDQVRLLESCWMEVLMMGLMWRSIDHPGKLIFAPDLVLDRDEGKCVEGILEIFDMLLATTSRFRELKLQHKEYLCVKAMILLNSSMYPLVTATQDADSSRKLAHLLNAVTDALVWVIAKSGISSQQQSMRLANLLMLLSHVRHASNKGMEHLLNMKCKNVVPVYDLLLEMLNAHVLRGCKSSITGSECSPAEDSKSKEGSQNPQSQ
Outline: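 Transient TRANS reporter system in HepG2: after 24 h of chemical, RNA is reverse-transcribed, reporter cDNA amplified, FAM-labelled and sized by capillary electrophoresis. Induction of the human ERb-Gal4 reporter is measured relative to DMSO.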

[14] = biological target: GAL4 Transcription Factor (Internal Marker), GAL4 (gene 855828) (UniProt P04386); assay: ATG_GAL4_XSP2: Attagene TRANS-FACTORIAL Multi-Species (XSP2) HepG2 Assay for GAL4 Transcription Factor (Internal Marker) (AID 2283814);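 note: GAL4 reporter mRNA background control in MRTU transfected cells not a receptor target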
Outline: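 Background-control readout: gain-of-signal fitted against DMSO. After 24 h exposure of transfected HepG2 (MRTU, GAL4-UAS reporters; 3 nM 6-alpha-fluorotestosterone, 1.5 nM norgestrel present), transcripts quantified by RT-PCR and capillary electrophoresis fluorescence.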

[15] = biological target: Peroxisome proliferator-activated receptor gamma (Homo sapiens) (UniProt P37231); assay: ATG_hPPARg_XSP1: Attagene TRANS-FACTORIAL Multi-Species (XSP1) HepG2 Assay for human Peroxisome Proliferator-activated Receptor gamma (PPARg) (AID 2283800)
Sequence of Peroxisome proliferator-activated receptor gamma (Homo sapiens) (P37231 whole entry, looked up, the tested form may be a part): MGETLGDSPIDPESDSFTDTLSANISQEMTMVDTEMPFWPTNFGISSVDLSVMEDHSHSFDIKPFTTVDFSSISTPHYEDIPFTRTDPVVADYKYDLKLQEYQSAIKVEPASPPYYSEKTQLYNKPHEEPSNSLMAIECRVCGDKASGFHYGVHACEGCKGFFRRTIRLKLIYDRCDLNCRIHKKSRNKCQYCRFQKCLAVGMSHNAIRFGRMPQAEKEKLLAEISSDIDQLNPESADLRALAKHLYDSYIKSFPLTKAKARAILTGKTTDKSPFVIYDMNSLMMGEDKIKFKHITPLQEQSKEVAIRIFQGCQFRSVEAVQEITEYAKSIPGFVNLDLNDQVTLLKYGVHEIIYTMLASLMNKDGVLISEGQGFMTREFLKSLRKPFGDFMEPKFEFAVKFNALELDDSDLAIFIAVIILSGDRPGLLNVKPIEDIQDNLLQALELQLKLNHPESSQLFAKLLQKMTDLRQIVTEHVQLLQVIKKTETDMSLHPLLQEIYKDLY
Outline: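 Reporter mRNA induction, measured by RT-PCR with capillary electrophoresis 24 h after dosing, scored as gain over DMSO. Transfected HepG2 cells express exogenous NR-Gal4 chimeras driving GAL4-UAS reporters; medium includes 3 nM 6-alpha-fluorotestosterone.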

[16] = ATG_XTT_Cytotoxicity_XSP1: Cytotoxicity Assessment in the Attagene TRANS-FACTORIAL Multi-Species (XSP1) HepG2 Assay (AID 2283810)
Outline: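 XTT viability readout taken at 24 hours post-dosing in HepG2 liver cells co-treated with 3 nM 6-alpha-fluorotestosterone. Signal loss relative to DMSO controls reflects cytotoxicity.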

[17] = biological target: frog Thyroid hormone Receptor alpha (TRa), thra-a (gene 397942) (UniProt P15204); assay: ATG_frTRa_XSP1: Attagene TRANS-FACTORIAL Multi-Species (XSP1) HepG2 Assay for frog Thyroid hormone Receptor alpha (TRa) (AID 2283804)
Sequence of frog Thyroid hormone Receptor alpha (TRa), thra-a (gene 397942) (P15204 whole entry, looked up, the tested form may be a part): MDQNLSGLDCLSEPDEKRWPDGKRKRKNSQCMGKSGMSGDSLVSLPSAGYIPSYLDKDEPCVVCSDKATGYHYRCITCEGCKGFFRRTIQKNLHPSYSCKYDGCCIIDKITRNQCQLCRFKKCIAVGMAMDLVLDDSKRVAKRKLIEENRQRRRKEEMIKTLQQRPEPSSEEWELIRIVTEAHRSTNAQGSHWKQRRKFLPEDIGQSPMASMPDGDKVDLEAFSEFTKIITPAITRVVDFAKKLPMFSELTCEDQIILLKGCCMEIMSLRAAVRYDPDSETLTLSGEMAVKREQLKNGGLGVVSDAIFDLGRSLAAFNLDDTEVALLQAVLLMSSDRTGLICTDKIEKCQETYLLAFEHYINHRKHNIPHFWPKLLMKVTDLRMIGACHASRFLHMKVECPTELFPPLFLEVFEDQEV
Outline: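 Reporter transcript induction, measured by RT-PCR with 6-FAM labelling and capillary electrophoresis, 24 hr after dosing transiently transfected HepG2 cells expressing a frog TRa-GAL4 fusion; medium contained 3 nM 6-alpha-fluorotestosterone; increase over DMSO scored.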

[18] = biological target: human Thyroid hormone Receptor beta (TRb), THRB (gene 7068) (UniProt P10828); assay: ATG_hTRb_XSP1: Attagene TRANS-FACTORIAL Multi-Species (XSP1) HepG2 Assay for human Thyroid hormone Receptor beta (TRb) (AID 2283808)
Sequence of human Thyroid hormone Receptor beta (TRb), THRB (gene 7068) (P10828 whole entry, looked up, the tested form may be a part): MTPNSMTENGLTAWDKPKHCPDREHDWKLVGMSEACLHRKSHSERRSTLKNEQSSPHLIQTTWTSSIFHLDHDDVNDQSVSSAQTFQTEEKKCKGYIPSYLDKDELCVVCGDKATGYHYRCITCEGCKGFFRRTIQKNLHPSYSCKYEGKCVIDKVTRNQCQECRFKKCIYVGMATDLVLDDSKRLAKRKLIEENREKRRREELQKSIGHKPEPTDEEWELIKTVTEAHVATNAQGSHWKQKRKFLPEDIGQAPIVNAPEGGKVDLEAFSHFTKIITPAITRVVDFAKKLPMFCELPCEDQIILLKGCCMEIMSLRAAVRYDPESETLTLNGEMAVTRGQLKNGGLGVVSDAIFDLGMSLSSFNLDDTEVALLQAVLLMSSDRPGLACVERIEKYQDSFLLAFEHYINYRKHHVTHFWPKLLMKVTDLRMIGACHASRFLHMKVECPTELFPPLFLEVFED
Outline: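 Readout is reporter mRNA induction measured by RT-PCR, fluorescent labelling and capillary electrophoresis, fitted upward relative to DMSO. Transiently transfected human HepG2 cells expressing NR-Gal4 chimeras were dosed for 24 h, medium containing 3 nM 6-alpha-fluorotestosterone.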

[19] = biological target: human Thyroid hormone Receptor alpha (TRa), THRA (gene 7067) (UniProt P10827); assay: ATG_hTRa_XSP1: Attagene TRANS-FACTORIAL Multi-Species (XSP1) HepG2 Assay for human Thyroid hormone Receptor alpha (TRa) (AID 2283805)
Sequence of human Thyroid hormone Receptor alpha (TRa), THRA (gene 7067) (P10827 whole entry, looked up, the tested form may be a part): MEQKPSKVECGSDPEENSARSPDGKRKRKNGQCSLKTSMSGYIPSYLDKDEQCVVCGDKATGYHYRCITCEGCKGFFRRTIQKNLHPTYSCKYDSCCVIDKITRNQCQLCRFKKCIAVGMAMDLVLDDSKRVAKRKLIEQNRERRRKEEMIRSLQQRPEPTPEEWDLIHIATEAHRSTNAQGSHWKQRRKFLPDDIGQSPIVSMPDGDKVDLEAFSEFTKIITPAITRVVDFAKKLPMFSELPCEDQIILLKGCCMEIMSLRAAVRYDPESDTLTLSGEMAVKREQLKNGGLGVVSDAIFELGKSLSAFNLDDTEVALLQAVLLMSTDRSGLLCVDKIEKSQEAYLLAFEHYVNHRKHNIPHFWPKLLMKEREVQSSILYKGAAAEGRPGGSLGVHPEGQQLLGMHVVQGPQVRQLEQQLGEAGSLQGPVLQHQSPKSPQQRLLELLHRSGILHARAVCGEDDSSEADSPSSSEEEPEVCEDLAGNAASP
Outline: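 Reporter transcripts from the human TRa-Gal4 TRANS unit quantified by RT-PCR, fluorescent labeling and capillary electrophoresis after 24 hours of chemical exposure in transfected HepG2 cells; medium contains 3 nM 6-alpha-fluorotestosterone. Positive direction fit against DMSO.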

[20] = test system: turtle Androgen Receptor (AR), gene 101947425; assay: ATG_trAR_XSP2: Attagene TRANS-FACTORIAL Multi-Species (XSP2) HepG2 Assay for turtle Androgen Receptor (AR) (AID 2283815)
Outline: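 Reporter transcripts were quantified via RT-PCR and capillary electrophoresis and fitted upward against DMSO. Transiently transfected human HepG2 cells carrying NR-Gal4 chimeras were exposed 24 h, with 3 nM 6-alpha-fluorotestosterone plus 1.5 nM norgestrel added.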

Measured: AC50

CCCCC(CC)COC(=O)c1ccccc1C(=O)O (stereo unspecified)
active: [5] 64.2 µM | [6] 13.2 µM | [7] 3.95 µM | [12] 27.1 µM
inactive: [1] | [2] | [3] | [4] | [8] | [9] | [10] | [11] | [13]

CSC(=O)c1cccc2nnsc12
inactive: [11] | [12] | [14]

CCCCC(CC)CN1C(=O)C2C3C=CC(C3)C2C1=O (stereo unspecified)
inactive: [3] | [4] | [5] | [10] | [16] | [12] | [13] | [14]
active: [15] 15.5 µM | [6] 27.7 µM | [7] 0.845 µM

C=CCOC(Cn1ccnc1)c1ccc(Cl)cc1Cl (stereo unspecified)
active: [15] 100 µM | [6] 9.81 µM | [7] 0.948 µM
inactive: [1] | [2] | [4] | [5] | [17] | [9] | [18] | [16] | [11] | [12] | [13] | [14]

CC(=O)S[C@@H]1CC2=CC(=O)CC[C@]2(C)[C@H]2CC[C@@]3(C)[C@@H](CC[C@@]34CCC(=O)O4)[C@H]12
active: [7] 0.411 µM
inactive: [1] | [2] | [15] | [5] | [6] | [17] | [19] | [9] | [18] | [10] | [11] | [12] | [13] | [14]

C#C[C@]1(O)CC[C@H]2[C@@H]3CCC4=CC(=O)CC[C@@H]4[C@H]3CC[C@@]21CC
inactive: [17] | [8] | [9] | [18] | [10] | [11] | [12] | [14] | [20]
active: [12] 0.522 µM

CCN(Cc1c(F)cccc1Cl)c1c([N+](=O)[O-])cc(C(F)(F)F)cc1[N+](=O)[O-]
active: [12] 2.15 µM
inactive: [12] | [13] | [20]

Oc1ccc(C(c2ccc(O)cc2)C(Cl)(Cl)Cl)cc1
inactive: [1] | [2] | [15] | [5] | [6] | [7] | [17] | [8] | [9] | [18] | [10] | [11] | [12] | [13] | [14]

CC(C)(c1ccc(O)cc1)c1ccc(O)cc1
active: [12] 0.189 µM
inactive: [1] | [2] | [6] | [7] | [17] | [19] | [8] | [9] | [10] | [11]

N[C@@H](Cc1cc(I)c(Oc2ccc(O)c(I)c2)c(I)c1)C(=O)O
active: [12] 359 nM and 3.85 µM
inactive: [11] | [14] | [20]

O=C(c1ccc(O)cc1O)c1ccc(O)cc1O
inactive: [1] | [2] | [15] | [6] | [17] | [19] | [9] | [18] | [10] | [16] | [11]
active: [12] 2.86 µM | [13] 1.32 µM

CC1(C)C(C=C(Cl)Cl)C1C(=O)OCc1cccc(Oc2ccccc2)c1 (stereo unspecified)
inactive: [3] | [5] | [17] | [8] | [9] | [14] | [20]
active: [7] 1.73 µM | [12] 42.3 µM

CC(C)CCCCCCc1ccc(O)cc1
inactive: [1] | [2] | [15] | [5] | [7] | [8] | [10] | [11] | [13]
active: [6] 15.9 µM | [12] 0.989 µM

CN(C)C(=O)Nc1ccc(Cl)c(Cl)c1
active: [12] 25.1 µM and 18 µM
inactive: [11]
